Data: PubChem BioAssay AID2283302 (EPA ToxCast)
Records with an inconclusive call do not appear. Activity calls are given as the source filed them. Rule for the calls: active = hit-call score of the fitted dose curve at least 0.9, where 1 is the maximum; inconclusive = response in the unintended direction; inactive = score below 0.9.

biological target: rat Gamma-HydroxyButyrate Receptor (GHB), Tspan17 (gene 306771) (UniProt Q4V8E0); assay: NVS_GPCR_rGHB: NovaScreen (NVS) G Protein-Coupled Receptor Assay for rat Gamma-HydroxyButyrate Receptor (GHB)
Sequence (Q4V8E0 whole entry, looked up): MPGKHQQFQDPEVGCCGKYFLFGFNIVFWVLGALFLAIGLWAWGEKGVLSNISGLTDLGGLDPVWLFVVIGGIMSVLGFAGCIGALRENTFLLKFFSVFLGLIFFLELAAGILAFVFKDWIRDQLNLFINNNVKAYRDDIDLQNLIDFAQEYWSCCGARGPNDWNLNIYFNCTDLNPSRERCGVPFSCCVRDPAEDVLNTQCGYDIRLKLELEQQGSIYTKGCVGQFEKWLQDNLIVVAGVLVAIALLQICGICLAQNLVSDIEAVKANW
Method: NVS_GPCR_rGHB is a biochemical, single-readout assay that uses extracted gene-proteins from Rat forebrain in a tissue-based cell-free assay. Measurements were taken 1 hour after chemical dosing in a 48-well plate.NVS_GPCR_rGHB is one of one assay component(s) measured or calculated from the NVS_GPCR_rGHB assay. It is designed to make measurements of radioligand binding, a form of binding reporter, as detected with scintillation counting signals by Filter-based radiodetection technology.Data from the assay component NVS_GPCR_rGHB was analyzed into 1 assay endpoint. This assay endpoint, NVS_GPCR_rGHB, was analyzed in the positive analysis fitting direction relative to DMSO as the negative control and baseline of activity. Using a type of binding reporter, loss-of-signal activity can be used to understand changes in the binding as they relate to the gene Tspan17. Furthermore, this assay endpoint can be referred to as a primary readout, because the performed assay has only produced 1 assay endpoint. To generalize the intended target to other relatable targets, this assay endpoint is annotated to the gpcr intended target family, where the subfamily is metabotropic glutamate receptor.
Binding assays used specific radioligands (tritiated, iodinated) with non-radioactive competitive displacement ligands in agonist or antagonist protocols (as indicated) and various reference compounds and inhibitors to titrate specific binding to receptors and transporters. Most enzyme assays (CYPs, kinases, phosphatases, proteases, HDACs) used recombinant protein and specific substrates (fluorescence mostly, some colorimetric and radioactive) and inhibitors, followed by a biochemical separation of substrate and product. All assays for the biochemical HTS were initially run in duplicate at a single concentration (10 uM for CYP450 assays and 25 uM for all others). Assay-chemical combinations meeting a pre-defined threshold (e.g., 30% inhibition and other criteria defined below) were then run in singleton concentration-response format with maximum concentration of 20 uM for CYPs and 50 uM for all others. Each assay was run with positive and negative controls, and concurrent controls on every plate. The follow-up (secondary) screen tested active chemical-pairs in concentration series, as well as a few additional assays not tested in the primary screen, some selected negative inactives, and several cases re-run in the concentration series for confirmatory purposes.

Row | Compound | AC50 | outcome
1 | Cn1c(=O)cc(Oc2ccc(F)cc2F)c2cnc(NCC(C)(C)O)nc21 | 0.166 µM (active) | 
2 | COC(=O)CSc1cc(N=c2sc(=O)n3n2CCCC3)c(F)cc1Cl |  | inactive
3 | Cc1cccc(Nc2cc(Cl)nc(SCC(=O)O)n2)c1C | 19.2 µM (active) | 
4 | O=C(O)c1cccc(N(Cc2cccnc2)c2ccc(OC(F)F)c(OC(F)F)c2)c1 |  | inactive
